# Bioassay records from PubChem.
# Dicer inh: human Dicer pre-microRNA cleavage inhibition; 6% of 47,000 active; z-score at 25 µM; cat-ELCCA pre-miR-21 Dicer processing, chemiluminescence; stronger effect = higher value; AID 1347074; Q9UPY3; in the data active = z-score above about 3, passing the limit was not always enough;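 note: higher signal means more uncleaved substrate so more Dicer inhibition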
# A number is an active result; . = inactive. The full list was thinned out, with hits kept by preference.
SMILES,Dicer inh
O=C(O)CSCC(=O)Nc1cc(-c2ccccc2)[nH]n1,.
CN(C)CCCN1c2ccccc2CCc2ccc(Cl)cc21,.
CCCOC(=O)c1c(NC(=O)Cn2nc([N+](=O)[O-])cc2C)sc2c1CCCC2,4.3
CN(C)/C=N/NS(=O)(=O)c1ccccc1,.
CCOC(=O)C1=C(O)C(=O)N(C2CCCCC2)C1,.
CCOC(=O)C1=C(C)NC2=C(C(=O)CC(c3ccc(Cl)cc3)C2)C1c1ccc(OCC)cc1 (stereo unspecified),3.4
CC(=O)NNC(=O)c1sc2nc(-c3ccc(Cl)cc3)nn2c1C,.
Cc1onc(-c2c(Cl)cccc2Cl)c1NC(=O)ON=C1CSC(C)SC1 (stereo unspecified),.
CCOc1ccc(S(=O)(=O)N2CCSC2c2cc(OC)ccc2OC)cc1 (stereo unspecified),4.81
COC(=O)c1scc(S(=O)(=O)Cc2cccs2)c1N/N=C(\C#N)S(=O)(=O)c1ccc(Cl)cc1,5.6
O=C1CCCc2c1cnc1[nH]n(-c3ccccc3)c(=O)c21,.
CCc1sc(C(C)(C)C)cc1NC(=O)c1ccccc1,.
CCCN1C(=O)C2(/C(=C(/O)c3ccc(Cl)cc3)C(=O)C(=O)N2CCCN(C)C)c2ccccc21 (stereo unspecified),.
CCC(=O)Nc1sc2c(c1C(=O)Nc1ccc(Cl)cc1)CCC2,.
COc1ccc(O)c(C2=NN3C(C2)c2cc(Cl)ccc2OC3c2ccsc2)c1 (stereo unspecified),.
CC1=C(C(=O)OC2CCCC2)C(c2coc3ccc(Cl)cc3c2=O)C2=C(CCCC2=O)N1 (stereo unspecified),.
COc1ccc(S(=O)(=O)N(C(=O)c2ccncc2)c2cc3sc(=O)oc3c3ccccc23)cc1,.
Cc1nn(C)c(NNC(=O)c2ccccc2Cl)c1[N+](=O)[O-],.
O=C(CCN(Cc1ccco1)S(=O)(=O)c1ccc(Cl)cc1)NNC(=O)Nc1ccc(Cl)cc1,.
CCOc1cc(N2CCOCC2)c(OCC)cc1NC(C)=O,.
N#Cc1c(NC(=O)c2ccco2)sc2c1CCCCC2,.
S=C(Nc1ccccc1Cl)N1CCCc2ccccc21,3.76
CCC(C(=O)NNC(=O)c1ccccc1N)c1ccccc1 (stereo unspecified),.
Cc1cc(C(=O)OCCN=C2NS(=O)(=O)c3ccccc32)c2ccccc2n1,.
N#Cc1cc([N+](=O)[O-])ccc1SCc1ccccc1,.
SMILES,Dicer inh
O=C(NNC(=NS(=O)(=O)c1ccccc1)NNC(=O)c1cccc(Cl)c1)c1cccc(Cl)c1,3.11
Cc1cc(=O)oc2cc(NS(=O)(=O)c3cccs3)ccc12,.
Nc1cc(=O)n(Cc2ccccc2)c(=O)n1-c1ccccc1,.
CCCCOC(=O)C(C)Oc1ccc2c(=O)c(Oc3ccccc3Br)coc2c1 (stereo unspecified),.
COC(=O)c1sccc1N/C=C(\C#N)S(=O)(=O)c1cccs1,19
CN(C)S(=O)(=O)N(CC(=O)Nc1cccnc1)c1ccccc1,.
Cc1cccc(C(=O)Nc2cc(F)c(Br)cc2F)c1C,.
CC(=O)N/C(=C\c1cc(F)cc(F)c1)C(=O)O,.
O=C(Nc1ccc2oc(-c3ccc(F)cc3)nc2c1)c1ccc([N+](=O)[O-])o1,3
CCOc1cc(/C=C(\C#N)C(N)=O)ccc1O,.
N#CCSc1nnc(NC(=O)c2ccccc2)s1,.
COc1ccc(-c2nc3n(n2)C(c2ccc(OC)c(OC)c2)C2=C(CC(C)(C)CC2=O)N3)cc1OC (stereo unspecified),.
O=C(CCCO)Nc1ccc2c(c1)OCCO2,.
O=S(=O)(Nc1ccc(S(=O)(=O)Nc2ncccn2)cc1)c1ccc(F)cc1,.
CCCCN(C(C)C)S(=O)(=O)c1ccc(C)cc1,.
O=C(c1cnn2c1NC(c1ccc(Br)cc1)CC2C(F)(F)F)N1CCCCC1 (stereo unspecified),3.3
COc1ccc(C2Nc3ccc(C)cc3-c3cc(C)nn32)c(OC)c1 (stereo unspecified),.
O=C(OCCN1CCN(C2=NS(=O)(=O)c3ccccc32)CC1)c1cccc2ccccc12,3.2
CSc1ccccc1NC(=O)c1cnn2c1NC(c1cccs1)CC2C(F)(F)F (stereo unspecified),.
C=CCn1c(NCc2ccccc2O)nc2ccccc21,.
COc1ccc(C(OC[C@H]2O[C@@H](n3cnc4c(=O)[nH]c(N)nc43)CC2O)(c2ccccc2)c2ccc(OC)cc2)cc1 (stereo partly specified),.
C/C(=N\N=C(/N)SCc1cc(F)cc2c1OCOC2)c1ccc(C)nc1,.
Cc1ccc2nc(-c3ccc(N4C(=O)c5cccnc5C4=O)cc3)sc2c1,.
C(=C\c1ccco1)/C1=NN(Cc2ccccc2)CC1,.
COc1ccc(C2Nc3ccc4ccccc4c3C3=C2C(=O)CCC3)cc1OC (stereo unspecified),4.5
SMILES,Dicer inh
C=C1SC(Nc2ccc(C(=O)OCC)cc2)=NC1(CC)CC,.
CCOC(=O)C1=C(C)NC2=C(C(=O)c3ccccc32)C1c1cc(Br)c(OC)c(OCC)c1 (stereo unspecified),.
CCOC(=O)CCc1c(C)nc2c(-c3ccc(F)cc3)c(C)[nH]n2c1=O,.
CCOC(=O)/C(C#N)=C/Nc1ccc(O)cc1F,.
N#Cc1c[nH]c2ccc(NC(=O)c3cccs3)cc12,.
CN(Cc1ccccc1)c1nc2c([nH]1)c(=O)n(C)c(=O)n2C,.
CC1CCCCN1C(=O)c1cc2n(n1)C(C(F)(F)F)CC(c1ccco1)N2 (stereo unspecified),.
O=C(CSc1nc2ccccc2nc1N1CCCC1)NCc1ccco1,.
Cc1nc(C)c(-c2csc(Nc3ccc(C(=O)O)cc3)n2)s1,.
CSC1=N/C(=C\c2ccc(Cl)cc2)C(=O)N1CCOc1ccc(Cl)cc1,3.6
CCOC(=O)C1=C(C)NC2=C(C(=O)CC(c3ccccc3)C2)C1c1cccc(O)c1 (stereo unspecified),.
N#C/C(=C\c1ccc(Cl)cc1)C(=O)C1CC1,.
COc1ccc(-c2[nH]ncc2/C=N/Nc2cnc3ccccc3n2)cc1,.
CN1c2ccccc2C(=O)/C(=N\Nc2ccccc2F)S1(=O)=O,.
O=C(Nc1c(C(=O)c2ccc(F)cc2)oc2ccccc12)c1cccs1,.
CCOc1cc(C2C(C(=O)OC)=C(C)NC3=C2C(=O)CC(c2ccccc2)C3)cc(Cl)c1O (stereo unspecified),3.7
CN(C)/C=C/C(=O)c1csc2ccccc12,3.5
O=C(COC(=O)c1ccccc1-c1ccccc1)c1ccccc1,.
O=C1CSC(c2cccnc2)N1CCc1ccc(Cl)cc1 (stereo unspecified),.
O=C(O)CSc1ccc(F)cc1Cl,.
O=C(c1cnn2c1NC(c1ccccc1)CC2C(F)(F)F)N1CCOCC1 (stereo unspecified),.
COc1ccc(OC)c(C2Nc3c(C)cccc3-c3cc(C)nn32)c1 (stereo unspecified),.
O=C(Nc1sc2c(c1C(=O)Nc1ccccc1)CCCC2)c1ccco1,3.2
CCOc1cc(C2C(C(=O)OC)=C(C)NC3=C2C(=O)c2ccccc23)cc(Cl)c1O (stereo unspecified),.
FC(F)(F)c1cccc(CSc2n[nH]c(=S)s2)c1,.
COc1ccc(C2SCCN2S(=O)(=O)c2cccc(C)c2)cc1OC (stereo unspecified),.
O=C(CCCOc1ccccc1)NC1CCSC1=O (stereo unspecified),.
